# Source: article PMC7862700, “An all-to-all approach to the identification of sequence-specific readers for epigenetic DNA modifications on cytosine”
# What was measured:
# Experiment in all cases: DAPPL (digital affinity profiling via proximity ligation, sequencing); 10 mM Tris-HCl pH 7.5, 50 mM NaCl, 1 mM DTT, 4% glycerol, room temperature, 30 min; GST-TFs on glutathione beads, 16-mer random dsDNA library, 0.1% formaldehyde crosslink after washing; high values mean tight binding
# Settings in all cases: protein: recombinant; tags: N-terminal GST; dsDNA, one strand shown
# FLI1 = target: T1, FLI1 (Homo sapiens, UniProt Q01543 1-452)
# T1 sequence: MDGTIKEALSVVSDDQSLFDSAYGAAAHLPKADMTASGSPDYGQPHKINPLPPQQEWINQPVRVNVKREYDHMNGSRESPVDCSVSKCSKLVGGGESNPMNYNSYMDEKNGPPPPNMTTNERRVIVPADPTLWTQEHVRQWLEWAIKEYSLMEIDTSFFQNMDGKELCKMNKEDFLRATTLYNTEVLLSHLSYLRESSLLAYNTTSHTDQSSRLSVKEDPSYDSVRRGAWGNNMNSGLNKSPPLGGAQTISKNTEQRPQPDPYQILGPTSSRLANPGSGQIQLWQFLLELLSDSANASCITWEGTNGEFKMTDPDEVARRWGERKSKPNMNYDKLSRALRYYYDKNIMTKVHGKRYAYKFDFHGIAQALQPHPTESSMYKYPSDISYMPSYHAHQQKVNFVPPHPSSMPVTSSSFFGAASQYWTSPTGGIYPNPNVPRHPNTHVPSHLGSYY
# Method in brief: (§1)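 Binding signal is defined as a hexamer's read frequency for one factor over its frequency for the tag-only sample. To obtain reads, GST-fused human transcription factors were expressed in yeast, captured on glutathione beads, barcoded with DNA and pooled with that sample. Pools met 200 nmole of a 16-mer random double-stranded DNA library in Tris/NaCl/DTT/glycerol buffer for 30 min at room temperature before washing, 0.1% formaldehyde crosslinking, proximity ligation (BsaI/T4 ligase, 1 h, 37 °C), PCR and Illumina NextSeq500 sequencing.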
# ELK1 = target: T2, ELK1 (Homo sapiens, UniProt P19419 1-428)
# T2 sequence: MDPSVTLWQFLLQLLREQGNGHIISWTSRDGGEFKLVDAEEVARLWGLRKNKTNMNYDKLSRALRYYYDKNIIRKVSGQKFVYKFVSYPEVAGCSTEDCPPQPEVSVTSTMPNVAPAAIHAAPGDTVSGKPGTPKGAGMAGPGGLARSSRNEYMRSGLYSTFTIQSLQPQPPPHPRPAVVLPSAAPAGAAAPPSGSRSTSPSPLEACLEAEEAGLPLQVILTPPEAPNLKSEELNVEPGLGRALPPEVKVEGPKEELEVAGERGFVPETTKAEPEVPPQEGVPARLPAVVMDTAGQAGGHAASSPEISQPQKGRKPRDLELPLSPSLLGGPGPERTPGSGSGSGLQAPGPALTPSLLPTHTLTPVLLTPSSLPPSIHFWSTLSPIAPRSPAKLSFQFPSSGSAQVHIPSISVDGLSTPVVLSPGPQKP
# Method in brief: as §1
# GABPA = target: T3, GABPA (Homo sapiens, UniProt Q06546 1-454)
# T3 sequence: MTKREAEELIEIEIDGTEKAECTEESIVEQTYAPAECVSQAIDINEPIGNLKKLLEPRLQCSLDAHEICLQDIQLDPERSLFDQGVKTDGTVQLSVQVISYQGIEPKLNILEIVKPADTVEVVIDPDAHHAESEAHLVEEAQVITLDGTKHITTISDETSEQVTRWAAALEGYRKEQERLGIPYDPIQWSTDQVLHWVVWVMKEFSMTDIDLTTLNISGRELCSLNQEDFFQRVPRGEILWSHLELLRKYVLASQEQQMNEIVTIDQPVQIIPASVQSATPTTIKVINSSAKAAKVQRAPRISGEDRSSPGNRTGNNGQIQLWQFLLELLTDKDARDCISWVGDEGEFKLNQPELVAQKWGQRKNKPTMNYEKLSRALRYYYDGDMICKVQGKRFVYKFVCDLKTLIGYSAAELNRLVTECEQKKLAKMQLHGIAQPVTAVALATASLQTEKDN
# Method in brief: as §1
# ERG = target: T4, ERG (Homo sapiens, UniProt P11308 1-479)
# T4 sequence: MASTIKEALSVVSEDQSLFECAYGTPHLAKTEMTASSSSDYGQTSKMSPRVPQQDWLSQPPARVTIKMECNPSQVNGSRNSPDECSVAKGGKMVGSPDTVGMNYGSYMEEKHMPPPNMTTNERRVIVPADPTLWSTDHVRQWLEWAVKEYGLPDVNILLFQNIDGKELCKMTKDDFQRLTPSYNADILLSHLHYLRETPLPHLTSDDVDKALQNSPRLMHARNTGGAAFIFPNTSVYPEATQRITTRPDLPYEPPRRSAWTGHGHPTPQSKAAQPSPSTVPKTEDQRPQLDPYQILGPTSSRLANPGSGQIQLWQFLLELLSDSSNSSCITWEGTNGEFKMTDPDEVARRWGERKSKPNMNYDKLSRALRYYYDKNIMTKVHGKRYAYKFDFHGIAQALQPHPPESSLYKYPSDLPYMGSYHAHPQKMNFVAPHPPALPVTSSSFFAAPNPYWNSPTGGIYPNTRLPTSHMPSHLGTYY
# Method in brief: as §1
# ELF1 = ELF1 (Homo sapiens, UniProt P32519 1-619)
# Sequence of ELF1 (P32519 whole entry): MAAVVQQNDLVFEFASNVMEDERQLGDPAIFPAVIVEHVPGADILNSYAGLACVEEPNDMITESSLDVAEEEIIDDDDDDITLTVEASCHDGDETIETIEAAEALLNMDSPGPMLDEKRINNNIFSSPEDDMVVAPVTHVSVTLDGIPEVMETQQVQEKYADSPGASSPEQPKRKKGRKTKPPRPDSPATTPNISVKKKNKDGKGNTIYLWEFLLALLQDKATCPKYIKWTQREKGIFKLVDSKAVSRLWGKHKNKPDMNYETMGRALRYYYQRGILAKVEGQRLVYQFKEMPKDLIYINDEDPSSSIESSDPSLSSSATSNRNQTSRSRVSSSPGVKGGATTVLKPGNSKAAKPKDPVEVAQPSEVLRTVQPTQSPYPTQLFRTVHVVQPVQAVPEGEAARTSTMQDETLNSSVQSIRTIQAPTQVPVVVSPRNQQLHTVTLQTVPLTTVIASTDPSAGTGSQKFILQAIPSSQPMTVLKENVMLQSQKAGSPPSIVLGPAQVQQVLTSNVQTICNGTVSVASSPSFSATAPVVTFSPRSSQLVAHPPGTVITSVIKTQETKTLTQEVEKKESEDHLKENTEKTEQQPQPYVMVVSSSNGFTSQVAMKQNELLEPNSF
# Method in brief: as §1
# EHF = target: T5, EHF (Homo sapiens, UniProt Q9NZC4 1-300)
# T5 sequence: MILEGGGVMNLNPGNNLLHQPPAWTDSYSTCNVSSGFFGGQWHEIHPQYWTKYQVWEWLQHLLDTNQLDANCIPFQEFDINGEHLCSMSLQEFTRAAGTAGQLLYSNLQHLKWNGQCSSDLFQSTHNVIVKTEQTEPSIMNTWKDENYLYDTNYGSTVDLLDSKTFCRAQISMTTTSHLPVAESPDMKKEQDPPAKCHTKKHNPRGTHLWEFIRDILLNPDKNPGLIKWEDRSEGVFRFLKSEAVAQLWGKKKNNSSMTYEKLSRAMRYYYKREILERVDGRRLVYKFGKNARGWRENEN
# Method in brief: as §1
# SPI1 = SPI1 (Homo sapiens, UniProt P17947 1-270)
# Method in brief: as §1
# SPIB = SPIB (Homo sapiens, UniProt Q01892 1-262)
# Sequence of SPIB (Q01892 whole entry): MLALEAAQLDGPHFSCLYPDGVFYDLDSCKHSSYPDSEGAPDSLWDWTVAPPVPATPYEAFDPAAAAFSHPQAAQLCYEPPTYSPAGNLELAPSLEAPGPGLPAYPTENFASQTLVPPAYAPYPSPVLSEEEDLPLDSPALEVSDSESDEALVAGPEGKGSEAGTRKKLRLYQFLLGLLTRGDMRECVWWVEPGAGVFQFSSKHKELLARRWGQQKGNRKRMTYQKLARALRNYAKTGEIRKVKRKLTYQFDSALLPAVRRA
# Method in brief: as §1
# ELK3 = target: T6, ELK3 (Homo sapiens, UniProt P41970 1-407)
# T6 sequence: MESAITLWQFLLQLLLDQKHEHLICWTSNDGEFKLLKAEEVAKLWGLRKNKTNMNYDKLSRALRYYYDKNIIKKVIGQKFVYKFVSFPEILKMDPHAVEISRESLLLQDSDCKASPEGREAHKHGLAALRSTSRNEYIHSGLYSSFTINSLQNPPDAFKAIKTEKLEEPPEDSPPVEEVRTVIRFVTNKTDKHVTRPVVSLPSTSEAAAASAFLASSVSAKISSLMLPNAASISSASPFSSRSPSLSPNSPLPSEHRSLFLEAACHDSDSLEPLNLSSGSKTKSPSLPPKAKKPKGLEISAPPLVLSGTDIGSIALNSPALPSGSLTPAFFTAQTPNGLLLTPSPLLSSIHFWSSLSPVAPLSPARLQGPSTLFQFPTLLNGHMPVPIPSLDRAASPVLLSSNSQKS
# Method in brief: as §1
# FEV = target: T7, FEV (Homo sapiens, UniProt Q99581 1-238)
# T7 sequence: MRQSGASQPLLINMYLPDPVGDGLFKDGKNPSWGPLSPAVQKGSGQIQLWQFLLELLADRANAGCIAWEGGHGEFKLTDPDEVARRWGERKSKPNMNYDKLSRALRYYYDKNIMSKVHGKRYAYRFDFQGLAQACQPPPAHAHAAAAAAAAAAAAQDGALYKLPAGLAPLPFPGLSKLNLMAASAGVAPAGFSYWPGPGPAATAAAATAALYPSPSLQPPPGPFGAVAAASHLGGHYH
# Method in brief: as §1
# ETV5 = ETV5 (Homo sapiens, UniProt P41161 1-510)
# Sequence of ETV5 (P41161 whole entry): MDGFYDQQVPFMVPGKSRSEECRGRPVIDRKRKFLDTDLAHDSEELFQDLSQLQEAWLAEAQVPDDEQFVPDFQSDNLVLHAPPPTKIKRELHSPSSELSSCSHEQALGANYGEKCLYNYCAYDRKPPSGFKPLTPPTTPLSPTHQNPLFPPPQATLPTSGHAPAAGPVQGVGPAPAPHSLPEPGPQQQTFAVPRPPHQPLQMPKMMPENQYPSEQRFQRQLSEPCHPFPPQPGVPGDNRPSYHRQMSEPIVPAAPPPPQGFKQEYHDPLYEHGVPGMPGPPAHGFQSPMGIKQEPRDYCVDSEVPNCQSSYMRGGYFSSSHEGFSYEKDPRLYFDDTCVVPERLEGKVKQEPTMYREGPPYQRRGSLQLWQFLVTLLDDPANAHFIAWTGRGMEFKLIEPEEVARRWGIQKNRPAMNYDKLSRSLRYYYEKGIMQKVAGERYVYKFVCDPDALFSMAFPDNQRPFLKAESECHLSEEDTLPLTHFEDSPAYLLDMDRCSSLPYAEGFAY
# Method in brief: as §1
# SPIC = target: T8, SPIC (Homo sapiens, UniProt Q8N5J4 1-248)
# T8 sequence: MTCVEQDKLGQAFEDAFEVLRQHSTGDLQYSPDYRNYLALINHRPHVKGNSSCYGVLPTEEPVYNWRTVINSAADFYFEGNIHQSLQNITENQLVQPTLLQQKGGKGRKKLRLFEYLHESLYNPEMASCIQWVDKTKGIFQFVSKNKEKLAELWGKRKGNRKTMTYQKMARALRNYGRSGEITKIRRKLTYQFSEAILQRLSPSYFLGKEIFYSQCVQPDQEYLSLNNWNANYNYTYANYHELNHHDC
# Method in brief: as §1
# ELF4 = ELF4 (Homo sapiens, UniProt Q99607 1-663)
# Sequence of ELF4 (Q99607 whole entry): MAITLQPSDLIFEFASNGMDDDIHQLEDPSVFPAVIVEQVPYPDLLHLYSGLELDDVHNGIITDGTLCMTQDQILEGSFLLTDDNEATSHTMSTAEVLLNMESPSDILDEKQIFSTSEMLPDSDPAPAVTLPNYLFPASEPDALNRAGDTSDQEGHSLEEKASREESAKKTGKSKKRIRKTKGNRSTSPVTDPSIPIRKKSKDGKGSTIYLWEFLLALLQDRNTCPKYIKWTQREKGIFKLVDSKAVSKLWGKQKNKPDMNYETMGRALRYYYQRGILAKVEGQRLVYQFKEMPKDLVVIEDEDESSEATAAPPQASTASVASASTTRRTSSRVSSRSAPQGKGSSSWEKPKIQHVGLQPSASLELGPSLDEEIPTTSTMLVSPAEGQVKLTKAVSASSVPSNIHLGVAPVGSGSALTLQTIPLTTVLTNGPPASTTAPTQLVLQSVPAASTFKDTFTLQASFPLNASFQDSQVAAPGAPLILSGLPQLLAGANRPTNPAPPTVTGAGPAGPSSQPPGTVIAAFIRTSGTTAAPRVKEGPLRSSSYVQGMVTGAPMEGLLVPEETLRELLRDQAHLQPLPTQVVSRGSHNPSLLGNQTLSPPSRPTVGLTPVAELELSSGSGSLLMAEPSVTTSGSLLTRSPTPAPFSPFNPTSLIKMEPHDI
# Method in brief: as §1
# ELK4 = target: T9, ELK4 (Homo sapiens, UniProt P28324-2 1-405)
# T9 sequence: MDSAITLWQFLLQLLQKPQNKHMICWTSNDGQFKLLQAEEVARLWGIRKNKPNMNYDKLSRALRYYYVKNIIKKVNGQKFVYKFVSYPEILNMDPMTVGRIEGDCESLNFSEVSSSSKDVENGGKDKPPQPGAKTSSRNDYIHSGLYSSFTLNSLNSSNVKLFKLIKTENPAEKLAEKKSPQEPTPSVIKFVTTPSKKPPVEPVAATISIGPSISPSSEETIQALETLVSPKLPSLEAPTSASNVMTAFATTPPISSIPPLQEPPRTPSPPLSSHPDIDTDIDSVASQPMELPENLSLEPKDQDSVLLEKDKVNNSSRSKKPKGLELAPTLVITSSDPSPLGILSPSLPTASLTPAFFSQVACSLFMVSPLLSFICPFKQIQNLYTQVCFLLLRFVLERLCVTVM
# Method in brief: as §1
# ELF3 = target: T10, ELF3 (Homo sapiens, UniProt P78545 1-371)
# T10 sequence: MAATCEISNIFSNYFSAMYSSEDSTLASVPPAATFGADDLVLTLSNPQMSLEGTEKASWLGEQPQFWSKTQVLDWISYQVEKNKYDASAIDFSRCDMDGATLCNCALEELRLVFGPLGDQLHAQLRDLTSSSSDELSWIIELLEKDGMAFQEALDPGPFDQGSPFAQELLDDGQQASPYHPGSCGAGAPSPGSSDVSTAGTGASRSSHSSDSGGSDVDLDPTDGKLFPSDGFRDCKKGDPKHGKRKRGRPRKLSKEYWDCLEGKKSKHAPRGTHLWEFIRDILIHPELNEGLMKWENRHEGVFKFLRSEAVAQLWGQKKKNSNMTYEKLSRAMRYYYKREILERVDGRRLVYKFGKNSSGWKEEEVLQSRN
# Method in brief: as §1
# CRX = CRX (Homo sapiens, UniProt O43186 1-299)
# Sequence of CRX (O43186 whole entry): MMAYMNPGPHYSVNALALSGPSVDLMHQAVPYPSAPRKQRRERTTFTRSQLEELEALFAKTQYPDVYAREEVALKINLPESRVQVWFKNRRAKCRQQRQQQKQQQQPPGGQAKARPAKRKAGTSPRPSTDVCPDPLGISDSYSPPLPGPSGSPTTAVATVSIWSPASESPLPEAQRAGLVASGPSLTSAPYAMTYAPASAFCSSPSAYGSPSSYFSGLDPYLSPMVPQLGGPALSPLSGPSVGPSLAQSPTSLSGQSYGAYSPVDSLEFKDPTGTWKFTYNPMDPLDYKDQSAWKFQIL
# Method in brief: as §1
# ETV1 = ETV1 (Homo sapiens, UniProt P50549 1-477)
# Sequence of ETV1 (P50549 whole entry): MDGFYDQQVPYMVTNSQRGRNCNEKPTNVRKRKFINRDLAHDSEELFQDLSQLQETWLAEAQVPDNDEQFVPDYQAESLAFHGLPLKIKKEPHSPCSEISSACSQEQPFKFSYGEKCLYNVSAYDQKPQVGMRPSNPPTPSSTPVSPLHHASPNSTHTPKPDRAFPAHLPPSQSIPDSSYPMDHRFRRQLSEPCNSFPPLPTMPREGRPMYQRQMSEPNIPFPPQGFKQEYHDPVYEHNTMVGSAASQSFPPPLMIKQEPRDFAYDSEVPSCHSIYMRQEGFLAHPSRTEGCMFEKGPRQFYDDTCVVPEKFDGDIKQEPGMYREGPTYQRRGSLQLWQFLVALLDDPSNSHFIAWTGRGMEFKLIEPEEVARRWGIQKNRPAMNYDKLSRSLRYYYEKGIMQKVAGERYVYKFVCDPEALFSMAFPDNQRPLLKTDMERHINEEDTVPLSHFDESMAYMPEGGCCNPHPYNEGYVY
# Method in brief: as §1
sequence,measurement,setting,value
ATGTTG,binding signal,FLI1,"1.31 fold enrichment (6-mer frequency, TF over GST control)"
same,binding signal,ELK1,"1.26 fold enrichment (6-mer frequency, TF over GST control)"
same,binding signal,GABPA,"1.22 fold enrichment (6-mer frequency, TF over GST control)"
same,binding signal,ERG,"1.26 fold enrichment (6-mer frequency, TF over GST control)"
same,binding signal,ELF1,"1.35 fold enrichment (6-mer frequency, TF over GST control)"
same,binding signal,EHF,"1.21 fold enrichment (6-mer frequency, TF over GST control)"
same,binding signal,SPI1,"1.3 fold enrichment (6-mer frequency, TF over GST control)"
same,binding signal,SPIB,"1.18 fold enrichment (6-mer frequency, TF over GST control)"
same,binding signal,ELK3,"1.21 fold enrichment (6-mer frequency, TF over GST control)"
same,binding signal,FEV,"1.21 fold enrichment (6-mer frequency, TF over GST control)"
same,binding signal,ETV5,"1.3 fold enrichment (6-mer frequency, TF over GST control)"
same,binding signal,SPIC,"1.1 fold enrichment (6-mer frequency, TF over GST control)"
same,binding signal,ELF4,"1.2 fold enrichment (6-mer frequency, TF over GST control)"
same,binding signal,ELK4,"1.25 fold enrichment (6-mer frequency, TF over GST control)"
same,binding signal,ELF3,"1.11 fold enrichment (6-mer frequency, TF over GST control)"
same,binding signal,CRX,"1.04 fold enrichment (6-mer frequency, TF over GST control)"
same,binding signal,ETV1,"1.32 fold enrichment (6-mer frequency, TF over GST control)"
